# Measurements reported in PubChem BioAssay (Tox21).
# Values without a mark were called inactive. Results filed as inconclusive are left out. Where a call stands in place of a potency, no number is given. Activity calls are given as the source filed them. Unless noted, the call rests on the fitted dose curve; in most records, active means well fitted curve in the direction sought with a large enough effect in the repeat runs; inconclusive means weak or mixed curves; inactive means no such curve, though single readings can be large; an effect the other way counts as inactive or inconclusive.
# How the values were obtained:
# [1] = qHTS RealTime-Glo MT Cell Viability Assay in HEK293 cells - 0 hour (AID 1224880); further: nearly all actives have a fitted effect of over 45% in size; further: potency means the concentration at half of the fitted maximal effect; on activity change, negative = cytotoxicity: top concentration of the series differs between compounds
# Summary of the method: (§1)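 Luminescence, which tracks viable cell number through reduction of the prosubstrate to a NanoLuc substrate, was read over continuous 37 C culture. Cells (600/well) were premixed with reagent and rested 5 h before 23 nL of compound in DMSO was pinned.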
# [2] = A CellTox Green Cytotoxicity Assay to monitor cytotoxicity in HEK293 cells - 32 hour (AID 1224881); further: nearly all actives have a fitted effect of over 40% in size; further: potency means the concentration at half of the fitted maximal effect
# Summary of the method: (§2)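 Fluorescence from a DNA-binding dye excluded by viable cells was measured repeatedly in the same HEK293 wells (600 cells/well) during continuous compound exposure at 37 C. Each assay gives one read point: 0, 8, 16, 24, 32 or 40 h.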
# [3] = A CellTox Green Cytotoxicity Assay to monitor cytotoxicity in HepG2 cells - 0 hour (AID 1224882); further: nearly all actives have a fitted effect of over 35% in size; further: potency means the concentration at half of the fitted maximal effect
# Summary of the method: (§3)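 Real-time cytotoxicity: fluorescence of a cell-impermeant cyanine dye binding DNA of dead HepG2 cells, measured repeatedly (0–40 h) during compound exposure at 37 C. Cells seeded 600/well with reagent, dosed after 5 h.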
# [4] = A CellTox Green Cytotoxicity Assay to monitor cytotoxicity in HepG2 cells - 32 hour (AID 1224883); further: nearly all actives have a fitted effect of over 50% in size; further: potency means the concentration at half of the fitted maximal effect
# Summary of the method: as §3
# [5] = A CellTox Green Cytotoxicity Assay to monitor cytotoxicity in HEK293 cells - 8 hour (AID 1224884); further: nearly all actives have a fitted effect of over 35% in size; further: potency means the concentration at half of the fitted maximal effect
# Summary of the method: as §2
# [6] = qHTS RealTime-Glo MT Cell Viability Assay in HepG2 cells - 16 hour (AID 1224885); further: nearly all actives have a fitted effect of over 50% in size; further: potency means the concentration at half of the fitted maximal effect
# Summary of the method: (§4)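 Tox21 10K library screened in qHTS format on HepG2 cells carrying RealTime-Glo reagents. Compounds were added after a 5 h preincubation, and the luminescent signal from continuous culture was measured repeatedly during 40 h treatment.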
# [7] = qHTS RealTime-Glo MT Cell Viability Assay in HEK293 cells - 8 hour (AID 1224887); further: top concentration of the series differs between compounds; nearly all actives have a fitted effect of over 50% in size
# Summary of the method: as §1
# [8] = A CellTox Green Cytotoxicity Assay to monitor cytotoxicity in HEK293 cells - 16 hour (AID 1224888); further: nearly all actives have a fitted effect of over 35% in size; further: potency means the concentration at half of the fitted maximal effect
# Summary of the method: as §2
# [9] = A CellTox Green Cytotoxicity Assay to monitor cytotoxicity in HepG2 cells - 8 hour (AID 1224890); further: nearly all actives have a fitted effect of over 45% in size; further: potency means the concentration at half of the fitted maximal effect
# Summary of the method: as §3
# [10] = qHTS assay to identify small molecule antagonists of the estrogen receptor alpha (ER-alpha) signaling pathway using the BG1 cell line in the presence of 0.1 nM 17-beta-estradiol - cell viability counter screen (AID 1259241); further: nearly all actives have a fitted effect of over 40% in size
# Summary of the method: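 CellTiter-Fluor read (30 min, 37C) on ER-alpha/ERE-luc VM7Luc4E2 cells; 22 hr compound treatment; agonist 0.1 nM E2 final; same-well multiplex.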
# [11] = qHTS assay to identify small molecule antagonists of the androgen receptor (AR) signaling pathway using the MDA cell line in the presence of 0.5 nM R1881 - cell viability counter screen (AID 1259242); further: nearly all actives have a fitted effect of over 45% in size; further: potency means the concentration at half of the fitted maximal effect
# Summary of the method: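 Live-cell protease activity was measured by CellTiter-Fluor fluorescence after 30 min. Before that, MDA-kb2 MMTV-luciferase cells had 16 hr at 37C without CO2, exposed to test compounds and 0.5 nM R1881 final.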
# [12] = biological target: Estrogen receptor (Homo sapiens) (UniProt P03372); assay: qHTS assay to identify small molecule antagonists of the estrogen receptor alpha (ER-alpha) signaling pathway using the BG1 cell line in the presence of 0.1 nM 17-beta-estradiol (AID 1259244); further: nearly all actives have a fitted effect of over 50% in size; further: potency means the concentration at half of the fitted maximal effect
# Summary of the method: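 Luciferase luminescence (ONE-Glo, 30 min at room temperature) was read after 22 hr at 37C exposure to compounds plus 17beta-estradiol at 0.1 nM final. Cells were VM7Luc4E2 with endogenous ER-alpha and an ERE-driven luciferase, pre-cultured 5 days in hormone-depleted medium.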
# [13] = qHTS assay to identify small molecule phospholipidosis (PLD) inducers (AID 1259344; active means well fitted curve in the direction sought with a large enough effect; an effect the other way counts as inactive or inconclusive)
# Summary of the method: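 Accumulated phospholipid, stained red by LipidTOX during 24 h compound treatment of HepG2 cells at 37 C, is quantified from images as pit number and intensity, normalised per cell using Hoechst-stained nuclei.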
# [14] = qHTS assay to identify small molecule HDAC inhibitors (AID 1259364); further: nearly all actives have a fitted effect of over 45% in size; further: potency means the concentration at half of the fitted maximal effect
# Summary of the method: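 Luminescence read after 30 min room-temperature HDAC-Glo incubation measures cellular class I/II HDAC activity. Compounds were applied for 2 hr at 37 C to HCT-116 wild-type cells seeded the day before.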
# [15] = qHTS assay to identify small molecule HDAC inhibitors - cell viability counter screen (AID 1259365); further: nearly all actives have a fitted effect of over 50% in size; further: potency means the concentration at half of the fitted maximal effect; on activity change, negative = cytotoxicity: series mostly up to about 92 µM
# Summary of the method: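 To flag cytotoxic hits, 1,500 wild-type HCT-116 cells per well, plated the day before, receive test compounds for 2hr at 37 C before CellTiter-Glo reagent and a luminescence read.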
# [16] = qHTS assay to identify small molecule agonists of the sonic hedgehog signaling (Shh) pathway - cell viability counter screen (AID 1259366); further: nearly all actives have a fitted effect of over 50% in size; further: potency means the concentration at half of the fitted maximal effect
# Summary of the method: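 Fluorescence from CellTiter-Fluor reports live cells in this counter screen. NIH/3T3-derived Gli1-Luc reporter cells receive test compounds for 24hr at 37C; reagent goes in at 23hr.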
# [17] = qHTS assay to identify small molecule antagonists of the sonic hedgehog signaling (Shh) pathway - cell viability counter screen (AID 1259367); further: nearly all actives have a fitted effect of over 55% in size; further: potency means the concentration at half of the fitted maximal effect
# Summary of the method: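 CellTiter-Fluor signal in conditioned medium-stimulated 3T3 Gli1-Luc cells, 23 hr compound exposure, 37C.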
# [18] = qHTS RealTime-Glo MT Cell Viability Assay in HEK293 cells - 24 hour (AID 1224886); further: nearly all actives have a fitted effect of over 50% in size; further: potency means the concentration at half of the fitted maximal effect; on activity change, negative = cytotoxicity: top concentration of the series differs between compounds
# Summary of the method: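 Luminescence generated by NanoLuc from substrate produced by living HEK293 cells served as the viability signal. Each value reflects the reading at its stated time point during continuous 40 h compound exposure at 37 C.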
# [19] = qHTS RealTime-Glo MT Cell Viability Assay in HepG2 cells - 0 hour (AID 1224889); further: nearly all actives have a fitted effect of over 50% in size; further: potency means the concentration at half of the fitted maximal effect
# Summary of the method: as §4
# Chain of Estrogen receptor (Homo sapiens) (P03372 whole entry, looked up): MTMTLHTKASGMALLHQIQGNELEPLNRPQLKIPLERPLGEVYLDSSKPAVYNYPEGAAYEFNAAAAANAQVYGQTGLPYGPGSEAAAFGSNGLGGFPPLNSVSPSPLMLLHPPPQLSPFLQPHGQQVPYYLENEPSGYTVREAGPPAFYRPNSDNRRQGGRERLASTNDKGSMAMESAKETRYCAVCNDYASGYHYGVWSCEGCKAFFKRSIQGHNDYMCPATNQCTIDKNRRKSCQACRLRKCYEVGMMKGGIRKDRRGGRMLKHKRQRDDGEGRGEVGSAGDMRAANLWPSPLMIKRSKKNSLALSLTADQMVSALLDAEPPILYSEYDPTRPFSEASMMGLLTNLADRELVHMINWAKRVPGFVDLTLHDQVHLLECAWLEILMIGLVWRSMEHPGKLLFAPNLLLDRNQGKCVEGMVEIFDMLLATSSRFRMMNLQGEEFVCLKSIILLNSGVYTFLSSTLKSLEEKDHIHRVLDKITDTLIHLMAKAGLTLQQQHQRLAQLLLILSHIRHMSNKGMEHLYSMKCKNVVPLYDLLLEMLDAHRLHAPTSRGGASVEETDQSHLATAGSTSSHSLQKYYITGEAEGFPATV
smiles,measurement,setting,value
CCOC(=O)C1=C(C)NC(C)=C(C(=O)OC)C1c1cccc(Cl)c1Cl (stereo not given),Potency,[1],5.35 µM (active)
same,Potency,[2],inactive
same,Potency,[3],inactive
same,Potency,[4],inactive
same,Potency,[5],inactive
same,Potency,[6],19 µM (active)
same,Potency,[7],inactive
same,Potency,[8],inactive
same,Potency,[9],inactive
same,Potency,[10],inactive
same,Potency,[11],inactive
same,Potency,[12],inactive
same,Potency,[13],inactive
same,Potency,[14],inactive
same,Potency,[15],inactive
same,Potency,[16],inactive
same,Potency,[17],inactive
CN1CC(=O)N2[C@H](c3ccc4c(c3)OCO4)c3[nH]c4ccccc4c3C[C@@H]2C1=O,Potency,[1],inactive
same,Potency,[2],inactive
same,Potency,[3],inactive
same,Potency,[4],inactive
same,Potency,[5],inactive
same,Potency,[18],inactive
same,Potency,[7],inactive
same,Potency,[8],inactive
same,Potency,[19],inactive
same,Potency,[9],inactive
same,Potency,[10],inactive
same,Potency,[11],inactive
same,Potency,[12],inactive
same,Potency,[13],inactive
same,Potency,[14],inactive
same,Potency,[15],inactive
same,Potency,[16],inactive
same,Potency,[17],inactive
CNC(=O)c1cnn(-c2nc(N)c3ncn([C@@H]4O[C@H](CO)[C@@H](O)[C@H]4O)c3n2)c1,Potency,[1],inactive
same,Potency,[2],inactive
same,Potency,[3],inactive
same,Potency,[4],inactive
same,Potency,[5],inactive
same,Potency,[18],inactive
same,Potency,[7],inactive
same,Potency,[8],inactive
same,Potency,[19],inactive
same,Potency,[9],inactive
same,Potency,[10],inactive
same,Potency,[11],inactive
same,Potency,[12],inactive
same,Potency,[14],inactive
same,Potency,[15],inactive
same,Potency,[16],inactive
same,Potency,[17],inactive
COC(=O)C1=C(C)NC(C)=C(C(=O)O[C@@H]2CCCN(Cc3ccccc3)C2)[C@@H]1c1cccc([N+](=O)[O-])c1,Potency,[1],8.49 µM (active)
same,Potency,[2],inactive
same,Potency,[3],inactive
same,Potency,[4],inactive
same,Potency,[5],inactive
same,Potency,[18],inactive
same,Potency,[7],inactive
same,Potency,[8],inactive
same,Potency,[19],5.35 µM (active)
same,Potency,[9],inactive
same,Potency,[10],inactive
same,Potency,[11],inactive
same,Potency,[12],inactive
same,Potency,[13],inactive
same,Potency,[14],inactive
same,Potency,[15],inactive
CC1=C(Br)C(=O)C(Br)=C/C1=C(/c1ccccc1S(=O)(=O)O)c1cc(Br)c(O)c(Br)c1C,Potency,[1],33.3 µM (active)
same,Potency,[2],inactive
same,Potency,[3],inactive
same,Potency,[4],inactive
same,Potency,[5],inactive
same,Potency,[6],inactive
same,Potency,[18],inactive
same,Potency,[7],inactive
same,Potency,[19],16.7 µM (active)
same,Potency,[9],inactive
same,Potency,[11],18.6 µM (active)
same,Potency,[14],7.39 µM (active)
same,Potency,[15],18.6 µM (active)
same,Potency,[16],18.6 µM (active)
same,Potency,[17],20.8 µM (active)
Cc1ccco1,Potency,[1],inactive
same,Potency,[2],inactive
same,Potency,[3],inactive
same,Potency,[4],inactive
same,Potency,[5],inactive
same,Potency,[18],inactive
same,Potency,[7],inactive
same,Potency,[8],inactive
same,Potency,[19],inactive
same,Potency,[9],inactive
same,Potency,[10],inactive
same,Potency,[11],inactive
same,Potency,[12],inactive
same,Potency,[14],inactive
same,Potency,[15],inactive
same,Potency,[16],inactive
same,Potency,[17],inactive
CC(C)=CC(=O)C=C(C)C,Potency,[1],inactive
same,Potency,[2],inactive
same,Potency,[3],inactive
same,Potency,[4],inactive
same,Potency,[5],inactive
same,Potency,[6],inactive
same,Potency,[18],inactive
same,Potency,[7],inactive
same,Potency,[19],inactive
same,Potency,[9],inactive
same,Potency,[11],inactive
same,Potency,[12],inactive
same,Potency,[14],inactive
same,Potency,[15],inactive
same,Potency,[16],inactive
same,Potency,[17],inactive
CC1(C)S[C@@H]2[C@H](NC(=O)C(c3ccccc3)S(=O)(=O)O)C(=O)N2[C@H]1C(=O)O (stereo not given in full),Potency,[1],inactive
same,Potency,[2],inactive
same,Potency,[3],inactive
same,Potency,[4],inactive
same,Potency,[5],inactive
same,Potency,[6],inactive
same,Potency,[18],inactive
same,Potency,[7],inactive
same,Potency,[9],inactive
same,Potency,[10],inactive
same,Potency,[11],inactive
same,Potency,[12],inactive
same,Potency,[13],inactive
same,Potency,[14],inactive
same,Potency,[16],inactive
same,Potency,[17],inactive
Cc1cc(=O)c2c(O)c3c(O)cc(=O)c4c3c3c(cc(O)c1c23)C(C)(C)C=4O,"activity change, negative = cytotoxicity",[1],0.327% [at 15.8 µM]
same,Potency,[2],5.22 µM (active)
same,Potency,[3],4.65 µM (active)
same,Potency,[4],4.14 µM (active)
same,Potency,[5],7.37 µM (active)
same,"activity change, negative = cytotoxic",[6],-19% [at 15.8 µM]
same,"activity change, negative = cytotoxicity",[7],3.53% [at 15.8 µM]
same,Potency,[8],7.37 µM (active)
same,"activity change, negative = cytotoxicity",[19],-2.14% [at 15.8 µM]
same,Potency,[9],4.65 µM (active)
same,Potency,[13],inactive
same,"activity change, negative = cytotoxicity",[15],2.88% [at 19 µM]
same,"viability change, negative = cytotoxic",[16],17.6% [at 19 µM]
same,"viability change, negative = cytotoxic",[17],-14.6% [at 19 µM]
Cc1ccc(CO)cc1,Potency,[1],inactive
same,Potency,[2],inactive
same,Potency,[3],inactive
same,Potency,[4],inactive
same,Potency,[5],inactive
same,Potency,[18],inactive
same,Potency,[7],inactive
same,Potency,[8],inactive
same,Potency,[19],inactive
same,Potency,[9],inactive
same,Potency,[10],inactive
same,Potency,[11],inactive
same,Potency,[12],inactive
same,Potency,[14],inactive
same,Potency,[15],inactive
same,Potency,[16],inactive
same,Potency,[17],inactive
Cc1ccc(Cl)c(Nc2ccccc2C(=O)O)c1Cl,Potency,[1],inactive
same,Potency,[2],inactive
same,Potency,[3],inactive
same,Potency,[4],inactive
same,Potency,[5],inactive
same,Potency,[18],inactive
same,Potency,[7],inactive
same,Potency,[8],inactive
same,Potency,[19],inactive
same,Potency,[9],inactive
same,Potency,[10],inactive
same,Potency,[11],inactive
same,Potency,[12],inactive
same,Potency,[13],inactive
same,Potency,[14],inactive
same,Potency,[15],inactive
same,Potency,[16],inactive
same,Potency,[17],inactive
COc1ccc(OC(=O)N(CC(=O)O)Cc2ccc(OCCc3nc(-c4ccccc4)oc3C)cc2)cc1,Potency,[1],inactive
same,Potency,[2],inactive
same,Potency,[3],inactive
same,Potency,[4],inactive
same,Potency,[5],inactive
same,Potency,[18],inactive
same,Potency,[7],inactive
same,Potency,[8],inactive
same,Potency,[19],inactive
same,Potency,[9],inactive
same,Potency,[10],inactive
same,Potency,[11],inactive
same,Potency,[14],inactive
same,Potency,[15],inactive
same,Potency,[16],inactive
same,Potency,[17],inactive
CC(C)C[C@H](NC(=O)[C@H](CCc1ccccc1)NC(=O)CN1CCOCC1)C(=O)N[C@@H](Cc1ccccc1)C(=O)N[C@@H](CC(C)C)C(=O)[C@@]1(C)CO1,Potency,[1],inactive
same,Potency,[2],0.301 µM (active)
same,Potency,[3],inactive
same,Potency,[4],0.0239 µM (active)
same,Potency,[5],inactive
same,Potency,[18],0.0674 µM (active)
same,Potency,[7],inactive
same,Potency,[8],inactive
same,Potency,[19],inactive
same,Potency,[9],inactive
same,Potency,[10],inactive
same,Potency,[11],16.8 µM (active)
same,Potency,[12],0.168 µM (active)
same,Potency,[13],inactive
same,Potency,[14],inactive
same,Potency,[15],inactive
same,Potency,[16],inactive
same,Potency,[17],inactive
